Test results published in PubChem BioAssay AID743314 (Broad Institute, 2014).
Entries with a potency or affinity are not part of this list. Records with an inconclusive call do not appear.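 How the source made its calls: active means fitted half-maximal concentration no higher than twice the top tested dose, in every repeat run; inconclusive means repeat runs disagree, poor fit, or flat partial inhibition; inactive means the rest.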

What follows are compounds tested against Endoplasmic reticulum aminopeptidase 1 (Homo sapiens) (UniProt Q9NZ08) (assay: ERAP1 aminopeptidase inhibitors, dose response, biochemical, cherry-pick, set 2, plate reader (AID 743314;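 further: 0% = neutral control wells and -100% = L-leucinethiol positive control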)). Conditions: Recombinant ERAP1, Leu-AMC fluorescence, 60 min; series mostly up to 11 µM; activity change, negative = inhibition: at the top concentration.
Chain of Endoplasmic reticulum aminopeptidase 1 (Homo sapiens) (Q9NZ08 whole entry, looked up): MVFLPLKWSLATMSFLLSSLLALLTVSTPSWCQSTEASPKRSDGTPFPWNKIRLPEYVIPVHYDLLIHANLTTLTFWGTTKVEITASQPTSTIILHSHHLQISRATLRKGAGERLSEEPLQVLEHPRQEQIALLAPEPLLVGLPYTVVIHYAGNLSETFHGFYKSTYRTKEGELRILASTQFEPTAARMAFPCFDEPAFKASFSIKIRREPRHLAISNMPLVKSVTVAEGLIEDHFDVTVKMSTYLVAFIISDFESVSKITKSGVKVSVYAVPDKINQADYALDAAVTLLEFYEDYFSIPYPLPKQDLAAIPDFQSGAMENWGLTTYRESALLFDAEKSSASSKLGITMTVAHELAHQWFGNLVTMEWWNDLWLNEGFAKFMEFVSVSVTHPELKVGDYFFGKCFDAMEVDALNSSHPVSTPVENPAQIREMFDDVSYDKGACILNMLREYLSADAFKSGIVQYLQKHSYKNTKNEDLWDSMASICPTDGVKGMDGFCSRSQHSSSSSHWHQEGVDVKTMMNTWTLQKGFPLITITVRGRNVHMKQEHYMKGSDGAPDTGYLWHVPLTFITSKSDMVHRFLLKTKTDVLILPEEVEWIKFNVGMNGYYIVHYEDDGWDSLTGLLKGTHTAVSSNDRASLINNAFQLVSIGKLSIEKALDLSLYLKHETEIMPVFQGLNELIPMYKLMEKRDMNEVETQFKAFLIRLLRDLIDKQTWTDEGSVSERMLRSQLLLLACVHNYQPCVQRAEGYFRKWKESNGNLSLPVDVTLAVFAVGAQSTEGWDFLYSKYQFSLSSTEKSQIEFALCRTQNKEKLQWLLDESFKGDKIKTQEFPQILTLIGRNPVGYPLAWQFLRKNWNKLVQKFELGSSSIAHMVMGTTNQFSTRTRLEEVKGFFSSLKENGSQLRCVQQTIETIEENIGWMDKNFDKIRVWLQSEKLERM

Activity change, negative = inhibition, inactive:
CC(=O)N1CC[C@@H]2[C@H]1c1cc(-c3ccc(C#N)cc3)ccc1N(C)[C@H]2CO -3.73%
C[C@H]1CN([C@@H](C)CO)C(=O)c2cccc(NC(=O)Nc3ccc(C(F)(F)F)cc3)c2O[C@H]1CN(C)C 32.4%
CN(CC(=O)Nc1ccccc1C(F)(F)F)C(=O)CSc1nnc(-c2ccncc2)n1C 14.9%
Cc1noc(C)c1NC(=O)N(C)C[C@@H]1Oc2c(NC(=O)Nc3ccc(F)cc3)cccc2C(=O)N([C@@H](C)CO)C[C@@H]1C 51.5%
CC(OC(=O)c1cc(=O)[nH]c2ccccc12)C(=O)Nc1ccccc1F (stereo not drawn) 3.54%
Cn1cnc(C(=O)N2CCN(C(=O)OC(C)(C)C)CC2)c1C(=O)N1CCN(C(=O)OC(C)(C)C)CC1 -10.3%
CCOC(=O)C1CCN(S(=O)(=O)c2ccc3c(c2)CC(=O)N3C)CC1 -1.92%
COc1ccc(CN(C)C(=O)CCCNC(=O)c2ccc(Cl)cc2)cc1 -4.67%
COc1ccc(C(=O)NCc2nnc(SCCOc3ccccc3)n2C)cc1 -13.3%
CCOCc1c(C(=O)Nc2ccc(OC)nc2)oc2ccccc12 1.18%
COc1ccc(CN(C)C[C@H]2OCCCC[C@H](C)Oc3ccc(NS(=O)(=O)c4cccs4)cc3C(=O)N([C@@H](C)CO)C[C@@H]2C)cc1 38.5%
O=C(Cc1ccccn1)N1CC(=O)N2[C@@H](CO)[C@H](c3ccc(C#CC4CCCC4)cc3)[C@@H]2C1 30.6%
COc1ccc(C(=O)NCc2nnc(SCC(=O)NC3CCCCC3)n2C)cc1 -3.46%
C[C@H](NC(=O)C[C@H]1CC[C@H]2[C@@H](COC[C@H](O)CN2C(=O)Nc2ccccc2)O1)c1ccccc1 46.1%
CN(C)C(=O)[C@@H]1[C@@H](CO)[C@@H]2Cn3c(ccc(/C=C/c4ccccc4)c3=O)[C@@H]2N1C(=O)c1cnccn1 10.7%
COc1ccc2c3c([nH]c2c1)[C@@H](CO)N(Cc1ccccc1)CC31CN(C)C1 -25.8%
CC(Nc1ccc(F)cc1)=[N+](C)CCNS(=O)(=O)c1ccc(Cl)cc1 -9.26%
COc1ccc(CN(C)C[C@H]2Oc3c(NC(=O)NC4CCCCC4)cccc3C(=O)N([C@H](C)CO)C[C@@H]2C)cc1 13.5%
C[C@@H]1CN([C@H](C)CO)C(=O)c2cccc(NC(=O)Nc3ccc(C(F)(F)F)cc3)c2O[C@@H]1CN(C)C 40.4%
COc1ccc2c3c([nH]c2c1)[C@H](CO)N(CC1CC1)CC31CCN(C(=O)c2ccccc2F)CC1 30.8%
Cn1c(CCC(=O)Nc2cc(S(C)(=O)=O)ccc2Cl)nc2cc(S(=O)(=O)N3CCOCC3)ccc21 -16.7%
COc1ccc(C#Cc2cccc(-c3nc(C(=O)N4CCN(C)CC4)cc4c3[C@@H](CCO)N(S(=O)C(C)(C)C)C4)c2)cc1OC (stereo partly drawn) 37.6%
COc1ccccc1OCCNC(=O)C1CCCCC1 1.14%
CCOc1ccccc1-n1nnnc1SCC(=O)NC(=O)Cc1ccccc1 -3.38%
O=C(CN1CCN(S(=O)(=O)N2CCOCC2)CC1)Nc1ccc(Cl)c(Cl)c1 11.9%
Cc1ccc(S(=O)(=O)N(C)C[C@@H]2Oc3ccc(NC(=O)c4ccncc4)cc3C(=O)N([C@H](C)CO)C[C@H]2C)cc1 22.3% [at 10 µM]
C[C@@H]1CN([C@H](C)CO)S(=O)(=O)c2ccc(-c3ccccc3)cc2O[C@H]1CN(C)S(C)(=O)=O 40.4%
Cc1[nH]c2ccccc2c1C(=O)CN1C(=O)C(=O)N(Cc2ccco2)C1=O -9.8%
C[C@@H]1CN([C@H](C)CO)C(=O)Cc2cc(NC(=O)Nc3cccc4ccccc34)ccc2O[C@H]1CN(C)Cc1ccc(C(=O)O)cc1 18.3%
CCOC(=O)c1nnn(CC(=O)Nc2ccccc2)c1C(=O)OCC -2.98%
CN(Cc1ccccc1)C(=O)c1ncn(C)c1C(=O)N(C)Cc1ccccc1 -14.8%
CCCNC(=O)C[C@@H]1CC[C@@H]2[C@H](COC[C@H](O)CN2C(=O)Nc2cccc(Cl)c2)O1 47.7%
C[C@@H]1CN([C@H](C)CO)C(=O)c2cc(NC(=O)C3CC3)ccc2O[C@H]1CN(C)Cc1ccncc1 26.1% [at 2.6 µM]
Cc1ccc(NC(=O)C2CCN(C(=O)c3cccs3)CC2)c(C)c1 -4.73%
CNC[C@H]1Oc2c(NC(=O)Nc3ccc(F)cc3)cccc2C(=O)N([C@@H](C)CO)C[C@@H]1C 40%
Cc1nc2cc(NC(=O)C3COc4ccccc4O3)ccc2s1 (stereo not drawn) -0.647%
C[C@H](CO)N1C[C@H](C)[C@@H](CN(C)Cc2ccc(C(=O)O)cc2)OCCCC[C@H](C)Oc2ccc(NC(=O)Nc3ccccc3)cc2C1=O 58.9%
C[C@@H]1CN([C@@H](C)CO)C(=O)c2cccc(NC(=O)c3cnccn3)c2O[C@H]1CN(C)Cc1ccc(Cl)c(Cl)c1 17.8%
